Measurements from publication PMC5540273 (PLoS ONE, 2017).

How the values were obtained:
Conditions in all cases: concentration: 1 μM, replicates: in singlicate; n = 1
CDK4 = test system: CDK4
CDK5 = test system: CDK5
CDK7 = test system: CDK7
CDK8 = test system: CDK8
CDK9 = test system: CDK9
CDKL1 = test system: CDKL1
CDKL2 = test system: CDKL2
CDKL3 = test system: CDKL3
CDKL5 = test system: CDKL5
CHEK1 = test system: CHEK1
CHEK2 = test system: CHEK2
CIT = test system: CIT
CLK1 = test system: CLK1
CLK2 = test system: CLK2
CLK3 = test system: CLK3
CLK4 = test system: CLK4
CSF1R-autoinhibited = test system: CSF1R-autoinhibited
CSF1R = test system: CSF1R
CSK = test system: CSK
CSNK1A1L = test system: CSNK1A1L
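Also: KINOMEscan kinase panel screen.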

With `COc1cc2ncnc(Nc3ccc4nc(-c5ccccc5)[nH]c4c3)c2cc1OC.Cl` [GW282450] the “%Inh” value (CDK4) was 20%, the “%Inh” value (CDK5) was 0% and the “%Inh” value (CDK7) was 0%. The “%Inh” value (CDK8) was 0%, the “%Inh” value (CDK9) was 0% and the “%Inh” value (CDKL1) was 1%. The “%Inh” value (CDKL2) was 7%, the “%Inh” value (CDKL3) was 0% and the “%Inh” value (CDKL5) was 1%. The “%Inh” value (CHEK1) was 0%, the “%Inh” value (CHEK2) was 26% and the “%Inh” value (CIT) was 59%. For the same compound, the “%Inh” value (CLK1) was 14%, the “%Inh” value (CLK2) was 0% and the “%Inh” value (CLK3) was 12%. The “%Inh” value (CLK4) was 3%, the “%Inh” value (CSF1R-autoinhibited) was 0% and the “%Inh” value (CSF1R) was 3%. For the same compound, the “%Inh” value (CSK) was 10% and the “%Inh” value (CSNK1A1L) was 0%.
With `CC(C)(C)c1ccc(C(=O)Nc2cn3cc(-c4cccnc4)ccc3n2)cc1` the “%Inh” value (CDK4) was 0%, the “%Inh” value (CDK5) was 3% and the “%Inh” value (CDK7) was 35%. For the same compound, the “%Inh” value (CDK8) was 6%, the “%Inh” value (CDK9) was 12% and the “%Inh” value (CDKL1) was 39%. For the same compound, the “%Inh” value (CDKL2) was 6%, the “%Inh” value (CDKL3) was 20% and the “%Inh” value (CDKL5) was 0%. The “%Inh” value (CHEK1) was 25%, the “%Inh” value (CHEK2) was 6% and the “%Inh” value (CIT) was 28%. For the same compound, the “%Inh” value (CLK1) was 84%, the “%Inh” value (CLK2) was 41% and the “%Inh” value (CLK3) was 32%. For the same compound, the “%Inh” value (CLK4) was 74%, the “%Inh” value (CSF1R-autoinhibited) was 10% and the “%Inh” value (CSF1R) was 30%. For the same compound, the “%Inh” value (CSK) was 13% and the “%Inh” value (CSNK1A1L) was 15%.
In the case of `Cn1ccc2ncnc(Oc3cccc(C(=O)Nc4ccccc4)c3)c21`, the “%Inh” value (CDK4) is reported as 0%, the “%Inh” value (CDK5) is reported as 16% and the “%Inh” value (CDK7) is reported as 4%. For the same compound, the “%Inh” value (CDK8) was 22%, the “%Inh” value (CDK9) was 1% and the “%Inh” value (CDKL1) was 0%. The “%Inh” value (CDKL2) was 13%, the “%Inh” value (CDKL3) was 0% and the “%Inh” value (CDKL5) was 0%. For the same compound, the “%Inh” value (CHEK1) was 0%, the “%Inh” value (CHEK2) was 0% and the “%Inh” value (CIT) was 8%. The “%Inh” value (CLK1) was 9%, the “%Inh” value (CLK2) was 0% and the “%Inh” value (CLK3) was 0%. For the same compound, the “%Inh” value (CLK4) was 18%, the “%Inh” value (CSF1R-autoinhibited) was 9% and the “%Inh” value (CSF1R) was 6%. For the same compound, the “%Inh” value (CSK) was 14% and the “%Inh” value (CSNK1A1L) was 2%.
With `COc1cccc(NC(=O)NC2CCN(c3ccnc(Nc4ccc(F)cc4)n3)C2)c1` (stereo not drawn) [GSK1379721] the “%Inh” value (CDK4) was 0%, the “%Inh” value (CDK5) was 0% and the “%Inh” value (CDK7) was 0%. The “%Inh” value (CDK8) was 61%, the “%Inh” value (CDK9) was 14% and the “%Inh” value (CDKL1) was 5%. The “%Inh” value (CDKL2) was 61%, the “%Inh” value (CDKL3) was 0% and the “%Inh” value (CDKL5) was 7%. For the same compound, the “%Inh” value (CHEK1) was 2%, the “%Inh” value (CHEK2) was 27% and the “%Inh” value (CIT) was 23%. For the same compound, the “%Inh” value (CLK1) was 25%, the “%Inh” value (CLK2) was 1% and the “%Inh” value (CLK3) was 21%. For the same compound, the “%Inh” value (CLK4) was 0%, the “%Inh” value (CSF1R-autoinhibited) was 17% and the “%Inh” value (CSF1R) was 14%. The “%Inh” value (CSK) was 6% and the “%Inh” value (CSNK1A1L) was 0%.
For `O=C(O)COc1ncnc2cc(-c3ccc4[nH]ncc4c3)sc12`, the “%Inh” value (CDK4) was 0%, the “%Inh” value (CDK5) was 45% and the “%Inh” value (CDK7) was 30%. For the same compound, the “%Inh” value (CDK8) was 4%, the “%Inh” value (CDK9) was 0% and the “%Inh” value (CDKL1) was 11%. For the same compound, the “%Inh” value (CDKL2) was 0%, the “%Inh” value (CDKL3) was 13% and the “%Inh” value (CDKL5) was 17%. For the same compound, the “%Inh” value (CHEK1) was 0%, the “%Inh” value (CHEK2) was 1% and the “%Inh” value (CIT) was 8%. For the same compound, the “%Inh” value (CLK1) was 76%, the “%Inh” value (CLK2) was 43% and the “%Inh” value (CLK3) was 0%. The “%Inh” value (CLK4) was 79%, the “%Inh” value (CSF1R-autoinhibited) was 0% and the “%Inh” value (CSF1R) was 0%. The “%Inh” value (CSK) was 0% and the “%Inh” value (CSNK1A1L) was 0%.
With `O=C1NC(=O)C(N2CCc3ccccc32)=C1c1ccccc1Cl` [SB-373598] the “%Inh” value (CDK4) was 27%, the “%Inh” value (CDK5) was 0% and the “%Inh” value (CDK7) was 29%. For the same compound, the “%Inh” value (CDK8) was 25%, the “%Inh” value (CDK9) was 8% and the “%Inh” value (CDKL1) was 18%. For the same compound, the “%Inh” value (CDKL2) was 23%, the “%Inh” value (CDKL3) was 4% and the “%Inh” value (CDKL5) was 0%. The “%Inh” value (CHEK1) was 2%, the “%Inh” value (CHEK2) was 0% and the “%Inh” value (CIT) was 29%. For the same compound, the “%Inh” value (CLK1) was 12%, the “%Inh” value (CLK2) was 45% and the “%Inh” value (CLK3) was 0%. The “%Inh” value (CLK4) was 19%, the “%Inh” value (CSF1R-autoinhibited) was 0% and the “%Inh” value (CSF1R) was 4%. The “%Inh” value (CSK) was 46% and the “%Inh” value (CSNK1A1L) was 15%.
With `Cc1csc(-c2nc(Nc3ccncc3)c3ccccc3n2)n1` [GW869640] the “%Inh” value (CDK4) was 20%, the “%Inh” value (CDK5) was 13% and the “%Inh” value (CDK7) was 31%. For the same compound, the “%Inh” value (CDK8) was 0%, the “%Inh” value (CDK9) was 9% and the “%Inh” value (CDKL1) was 6%. The “%Inh” value (CDKL2) was 1%, the “%Inh” value (CDKL3) was 19% and the “%Inh” value (CDKL5) was 19%. The “%Inh” value (CHEK1) was 7%, the “%Inh” value (CHEK2) was 15% and the “%Inh” value (CIT) was 61%. For the same compound, the “%Inh” value (CLK1) was 15%, the “%Inh” value (CLK2) was 19% and the “%Inh” value (CLK3) was 35%. The “%Inh” value (CLK4) was 8%, the “%Inh” value (CSF1R-autoinhibited) was 28% and the “%Inh” value (CSF1R) was 0%. For the same compound, the “%Inh” value (CSK) was 3% and the “%Inh” value (CSNK1A1L) was 10%.
`Cc1cc(-c2ccc3c(c2)CC[C@@H](N[C@@H](C)c2ccccc2)C3)cnc1N.Cl` [GW412617] was tested, and the “%Inh” value (CDK4) was 26%, the “%Inh” value (CDK5) was 4% and the “%Inh” value (CDK7) was 0%. The “%Inh” value (CDK8) was 14%, the “%Inh” value (CDK9) was 0% and the “%Inh” value (CDKL1) was 0%. The “%Inh” value (CDKL2) was 18%, the “%Inh” value (CDKL3) was 0% and the “%Inh” value (CDKL5) was 0%. The “%Inh” value (CHEK1) was 14%, the “%Inh” value (CHEK2) was 6% and the “%Inh” value (CIT) was 24%. For the same compound, the “%Inh” value (CLK1) was 13%, the “%Inh” value (CLK2) was 0% and the “%Inh” value (CLK3) was 0%. The “%Inh” value (CLK4) was 10%, the “%Inh” value (CSF1R-autoinhibited) was 0% and the “%Inh” value (CSF1R) was 27%. For the same compound, the “%Inh” value (CSK) was 0% and the “%Inh” value (CSNK1A1L) was 21%.
With `Fc1cccc(COc2nnc(-c3ccc4c(c3)CCO4)o2)c1` the “%Inh” value (CDK4) was 0%, the “%Inh” value (CDK5) was 0% and the “%Inh” value (CDK7) was 9%. For the same compound, the “%Inh” value (CDK8) was 19%, the “%Inh” value (CDK9) was 0% and the “%Inh” value (CDKL1) was 0%. The “%Inh” value (CDKL2) was 9%, the “%Inh” value (CDKL3) was 9% and the “%Inh” value (CDKL5) was 0%. For the same compound, the “%Inh” value (CHEK1) was 0%, the “%Inh” value (CHEK2) was 10% and the “%Inh” value (CIT) was 0%. For the same compound, the “%Inh” value (CLK1) was 32%, the “%Inh” value (CLK2) was 13% and the “%Inh” value (CLK3) was 0%. The “%Inh” value (CLK4) was 53%, the “%Inh” value (CSF1R-autoinhibited) was 0% and the “%Inh” value (CSF1R) was 11%. The “%Inh” value (CSK) was 0% and the “%Inh” value (CSNK1A1L) was 12%.
